Compound activity deposited in PubChem by National Center for Advancing Translational Sciences (NCATS).
Most compounds without a hit are left out; they make up all but 2.8% or so of the library.
GLS inh: blocks human kidney-isoform glutaminase activity. 410,000 tested, 0.21% active. O94925. Potency, µM (titrated, usually from 45.5 µM), for inactives: at the highest dose activity change, negative = inhibition, usual class: inhibitors. AID 624170. GLS enzymatic activity, qHTS titration; note: potency is the fitted concentration of half-maximal effect; % is set by controls: 0 for no effect and ±100 for the full control effect
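Two-point fluorescence kinetic (t0, 30 min RT) for hKGA; glutamate detected via glutamate oxidase–HRP–Amplex Red. Substrate: 1 mM L-glutamine solution; buffer 45 mM KH2PO4, pH 8.2.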
GLP1R ag: activates the human GLP-1 receptor; 380,000 tested, 0.007% active; AID 624172; HEK293 GLP-1R CRE-luciferase, luminescence, 4-6 h; cells express a hypersensitive GLP-1R form; P43220; Potency, µM (top dose mostly 45.6 µM), for the others: at the top dose activation, usual class: activators; note: potency is the fitted concentration of half-maximal effect; % of control where 0% means no effect
GLP1R inv ag: inverse agonists of human GLP-1 receptor | P43220 | HEK293 GLP-1R CRE-luciferase, luminescence, 24 h; GLP-1R form is constitutively active | Potency, µM (titrated, usually from 38.3 µM), inactives show top-dose activity change, negative = inhibition, hits mostly inhibitors | 410,000 tested, 1.6% active; note: potency is the fitted concentration of half-maximal effect; % is set by controls: 0 for no effect and ±100 for the full control effect; nearly all actives have a fitted effect of over 55% in size
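Inverse agonists were sought by their lowering of basal cAMP reporter luciferase output in HEK293 cells stably carrying constitutively active human GLP-1R, after 24 h compound treatment.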
KCNH2 3.1 block: blocks the human KCNH2 3.1 channel isoform. U2OS KCNH2 3.1, thallium flux FluxOr; active compounds read low. activity change, % (tested at about 1.8 µM). 340,000 tested, 0.95% active;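 active = maximum activity change below -70%; inconclusive = maximum activity change from -70% to -50%; inactive = maximum activity change above -50%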;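 note: thallium influx rate constant from kinetic fluorescence after stimulation buffer; % is set by controls: 0 for no effect and ±100 for the full control effect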
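FluxOr-based Tl+ influx in U2OS cells transduced with KCNH2 3.1 virus; rate constants normalized to DMSO controls.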
hERG WT inh: inhibitors of human wildtype KCNH2 potassium channel | U2OS, BacMam KCNH2, thallium flux FluxOr; active compounds read low | activity change, % at 1.84 µM | 340,000 tested, 0.37% active | AID 720551;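 active = maximum activity change below -70%; inconclusive = maximum activity change between -70% and -50%; inactive = maximum activity change above -50%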; note: % is set by controls: 0 for no effect and ±100 for the full control effect
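U2OS cells transduced with wild-type KCNH2 virus are loaded with FluxOr dye for 45 min, and thallium flux is measured in kinetic reads before and after stimulation buffer. Rate constants are normalized to DMSO controls.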
GLP1R cytotox: cytotoxicity counter-screen for GLP-1 receptor inverse agonists | 410,000 tested, 0.13% active | AID 624418 | HEK293 cAMP-luciferase reporter cells, luminescence, 24 h | Potency, µM (titrated, usually from 38.3 µM), inactives show at the top dose activity change, negative = inhibition, most hits filed as inhibitors;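 note: loss of luciferase light is scored as toxicity; potency is the fitted concentration of half-maximal effect; % is set by controls: 0 for no effect and ±100 for the full control effect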
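Seeding density was 200 cells/uL; after overnight-length (12 h) culture, 23 nL compounds went on for 24 h at 37 °C. Readout used a luciferase detection reagent, luminescence taken after 12 min at room temperature.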
An asterisk follows results filed as active. Unless noted, calls come from the whole dose curve; as a rule, active = well fitted curve in the direction sought with a large enough effect; inconclusive = small, poorly fitted or top-dose-only effect, or another doubt; inactive = no such curve, though single readings can be large; an effect the other way counts as inactive or inconclusive.

CN(Cc1ccccc1N1CCCC1)C(=O)c1cc2cc(Cl)ccc2o1 was read as GLS inh 14%, GLP1R ag 7%, GLP1R inv ag inconclusive, KCNH2 3.1 block -21, hERG WT inh -5 and GLP1R cytotox 2%.
Screening Cc1ccc2[nH]cc(C(c3ccccc3)c3cccs3)c2c1 (centres undefined) returned GLS inh 15%, GLP1R inv ag 10µM* and GLP1R cytotox -13%.
`O=S(=O)(N/N=C1\CC(c2ccccc2)Oc2ccccc21)c1ccccc1` (centres undefined) gave GLS inh 15%, GLP1R ag -8%, GLP1R inv ag inconclusive, KCNH2 3.1 block -4, hERG WT inh -11 and GLP1R cytotox 15%.
For Cc1cc(SCC(=O)N/N=C/c2ccc(O)cc2O)c(C)cc1Br the results were GLS inh 16%, GLP1R ag -7%, GLP1R inv ag 7.9µM*, KCNH2 3.1 block -17, hERG WT inh -3 and GLP1R cytotox -18%.
COc1ccc(C2c3[nH]c4ccccc4c3CCN2C(=O)CCC2CCCC2)cc1 (centres undefined) was read as GLS inh 2%, GLP1R inv ag inconclusive and GLP1R cytotox 0%.
`CN(C)c1ccc(/C=C(\NC(=O)c2ccccc2)C(=O)NCCCn2ccnc2)cc1` gave GLS inh 22%, GLP1R ag 12%, GLP1R inv ag 2%, KCNH2 3.1 block -7, hERG WT inh 11 and GLP1R cytotox -3%.
C1=CCN(c2nc(N3CCOCC3)nc(N3CCCc4ccccc43)n2)CC1 was read as GLS inh -6%, GLP1R ag 7%, GLP1R inv ag 11µM*, KCNH2 3.1 block -3, hERG WT inh -3 and GLP1R cytotox 1%.
CCCc1sc(N/N=C/c2ccccn2)nc1-c1ccc(F)cc1 was read as GLS inh 13%, GLP1R ag -6%, GLP1R inv ag inconclusive, KCNH2 3.1 block -7, hERG WT inh -2 and GLP1R cytotox inconclusive.
`CCOCCCNC(=O)c1cc(Sc2ccc(C)cc2)nc2ccccc12` gave GLS inh 6%, GLP1R ag 9%, GLP1R inv ag 10µM*, KCNH2 3.1 block -7, hERG WT inh -5 and GLP1R cytotox 1%.
`Cc1nc2nc(NC(=O)c3cccc(Cl)c3)[nH]n2c(=O)c1Cc1ccccc1` gave GLS inh 4%, GLP1R inv ag 1% and GLP1R cytotox 0%.
S=C1NC[C@H](CC2CCCCC2)N1CCc1cccc2ccccc12 was read as GLS inh 1%, GLP1R ag -4%, GLP1R inv ag 7.9µM*, KCNH2 3.1 block -3, hERG WT inh 0 and GLP1R cytotox -10%.
For COc1ccc(/C(C)=N/NC(=O)c2cc(-c3cccnc3)nc3ccccc23)cc1 the results were GLS inh -9%, GLP1R ag 7%, GLP1R inv ag 15%, hERG WT inh -19 and GLP1R cytotox -5%.
Screening COC(=O)c1ccc(CN2CCC(CO)(Cc3ccccc3Cl)CC2)cc1 returned GLS inh 0%, GLP1R ag 19%, GLP1R inv ag inconclusive, KCNH2 3.1 block inconclusive, hERG WT inh 42 and GLP1R cytotox -8%.
COc1ccc(S(=O)(=O)N2CCC(C(=O)N[C@@H](C)C(=O)NCc3ccccc3OC)CC2)cc1 was read as GLS inh 2%, GLP1R ag 2%, GLP1R inv ag 6%, KCNH2 3.1 block 11, hERG WT inh -31 and GLP1R cytotox 1%.
CCC(=O)N1CCN(c2ccc(NC(=O)c3cc4ccccc4o3)cc2Cl)CC1 was read as GLS inh -1%, GLP1R ag -38%, GLP1R inv ag 11µM*, KCNH2 3.1 block -88*, hERG WT inh 20 and GLP1R cytotox -6%.
`CCCCN(CC)CCCNC(=O)Nc1sc2nc3n(c(=O)c2c1C)CCC(C)CC3` (centres undefined) gave GLS inh 41%, GLP1R inv ag 10µM* and GLP1R cytotox -5%.
Screening CC(C)NC(=O)C1(C)CSCC(=O)N1C1CCN(Cc2ccccc2)CC1 (centres undefined) returned GLP1R inv ag 10% and GLP1R cytotox -10%.
Screening CCCCn1c(=O)c2oc3ccccc3c2n(Cc2ccccc2C)c1=O returned GLS inh -1%, GLP1R inv ag 9% and GLP1R cytotox -7%.
`NC(=O)CCCn1c(C(=O)c2cc(Cl)c(N)c(Cl)c2)c2ccc(C(F)(F)F)cc2[n+]1[O-]` gave GLS inh 4%, GLP1R ag 1%, GLP1R inv ag inconclusive, KCNH2 3.1 block -85*, hERG WT inh 4 and GLP1R cytotox inconclusive.
For CC(C)N(C(=O)Cn1cc(S(=O)(=O)Cc2ccc(Br)cc2)c2ccccc21)C(C)C the results were GLS inh 3%, GLP1R inv ag 7% and GLP1R cytotox -5%.
For CCN(CC)C(=O)[C@H]1CC(CC(=O)NCCC2=CCCCC2)C(=O)N2CCc3c([nH]c4ccc(OC)cc34)[C@]12C (some centres undefined) the results were GLS inh 4%, GLP1R ag -1%, GLP1R inv ag inconclusive, KCNH2 3.1 block -8, hERG WT inh -3 and GLP1R cytotox 1%.
c1ccc(COc2ccc(OCCCCN3CCCCC3)cc2)cc1 was read as GLS inh -1%, GLP1R ag 4%, GLP1R inv ag inconclusive, KCNH2 3.1 block -97*, hERG WT inh 9 and GLP1R cytotox -27%.
Screening O=C(c1cc(C2CC2)nn1-c1ccccc1)N1CCN(Cc2ccccc2F)CC1 returned GLS inh 0%, GLP1R ag 0%, GLP1R inv ag 8.9µM*, KCNH2 3.1 block -5, hERG WT inh -1 and GLP1R cytotox 1%.
For Cc1ccc2nc(-c3cccnc3)oc2c1 the results were GLS inh -5%, GLP1R ag -7%, GLP1R inv ag 11%, KCNH2 3.1 block -180*, hERG WT inh -221* and GLP1R cytotox 0%.
For CCC(C(=O)Nc1cc(C)nn1-c1nc(C)cc(C)n1)c1ccccc1 (centres undefined) the results were GLS inh 6%, GLP1R ag 19%, GLP1R inv ag 3.5µM*, KCNH2 3.1 block -5, hERG WT inh -20 and GLP1R cytotox inconclusive.
Cn1nc(C(F)(F)F)c(C(=O)Nc2ccc(F)cc2F)c1Sc1cccc(Cl)c1 was read as GLS inh -5%, GLP1R ag -10%, GLP1R inv ag 13µM*, KCNH2 3.1 block -7, hERG WT inh -18 and GLP1R cytotox -1%.
